{
  "source": "PubChem BioAssay (NCI)",
  "note": "The panel holds about 83,000 compounds, 20% with a hit somewhere; the sample as a whole holds those more often.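 Activity criterion: percent growth below 10, measured after cells in 96-well plates were exposed to a single compound concentration for 48 hours.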 Active and inactive are the calls of the source.",
  "data": [
    {"tested_on": "SF-268 CNS", "assay": "NCI-60 one-dose screen, 48 h (100 = growth as untreated, 0 = no growth, -100 = all killed)", "conditions": "10 µM unless noted", "values": [
      {"compound": "CCO/C=N/C1=C(C#N)C(c2ccc(F)cc2)c2sc3c(C)cccc3c2O1", "note": "(stereo unspecified)", "growth": "38.3% (inactive)"},
      {"compound": "COc1cc(-c2nc(SC(C)C)n(C(C)C)c(=O)c2C#N)ccc1OCc1ccccc1", "growth": "85.6% (inactive)"},
      {"compound": "CCCCCc1ccc(S(=O)(=O)Nc2cccc(-c3csc(NCCN4CCN(C)CC4)n3)c2)cc1", "growth": "80.9% (inactive)"}
    ]},
    {"tested_on": "SF-295 CNS", "assay": "NCI-60 one-dose screen, 48 h (100 = growth as untreated, 0 = no growth, -100 = all killed)", "conditions": "10 µM unless noted", "values": [
      {"compound": "CN1CCN(Cc2ccc(NC(=O)c3cncc(C#Cc4cnc5ccc(NCCCO)nn45)c3)cc2C(F)(F)F)CC1", "growth": "-12.1% (active)"},
      {"compound": "COC(=O)c1[nH]nc2c1C1(C(=O)N(C)c3ccccc31)C(C#N)=C(N)O2", "note": "(stereo unspecified)", "growth": "118% (inactive)"},
      {"compound": "O=C(Cn1cc(-c2ccccc2)nn1)Nc1nc(-c2ccc(Cl)cc2)cs1", "growth": "77.7% (inactive)"},
      {"compound": "COc1cc(OC)c(S(N)(=O)=O)cc1C(C)=O", "growth": "100% (inactive)"},
      {"compound": "COc1ccccc1N1CCN(C2=CC(=O)C(C)=C(C)C2=O)CC1", "growth": "103% (inactive)"},
      {"compound": "NC(N)=Nc1ccc(Oc2cccc(Nc3ccc(Br)c(C(F)(F)F)c3)c2)cn1", "growth": "-86.8% (active)"},
      {"compound": "Cn1ccnc1C(=O)/C=C/c1ccc(CNC(=O)c2ccc(F)cc2)cc1", "growth": "49.1% (inactive)"},
      {"compound": "Cc1c(Cl)cccc1S(=O)(=O)Nc1ccc2c(c1)C(=O)N(C1CCC(=O)NC1=O)C2=O", "note": "(stereo unspecified)", "growth": "91.7% (inactive)"},
      {"compound": "NS(=O)(=O)c1ccc(-n2cc(-c3cccc(NC(=O)c4ccc(N5CCOCC5)c(C(F)(F)F)c4)c3)nn2)cc1", "growth": "32.6% (inactive)"},
      {"compound": "CCc1cccc2c3c(sc12)C(c1ccc(OC)cc1)C(C#N)=C(/N=C/c1ccc(Cl)cc1)O3", "note": "(stereo unspecified)", "growth": "6.9% (active)"},
      {"compound": "Nc1ncc(-c2ccc3ncnc(N4CCc5cc(F)c(F)cc54)c3c2)cn1", "growth": "20.7% (inactive)"},
      {"compound": "COc1c(N2CC3CCCNC3C2)c(F)cc2c(=O)c(C(=O)N/N=C/c3ccc(Br)cc3)cn(C3CC3)c12", "note": "(stereo unspecified)", "growth": "101% (inactive)"},
      {"compound": "O=C(NNc1nc2cc(F)c(F)cc2n2c(CN3CC4CNCC4C3)ccc12)c1ncccn1", "note": "(stereo unspecified)", "growth": "-14.5% (active)"},
      {"compound": "COc1ccc(/C=C(\\C#N)C(=O)N2c3ccccc3Sc3ccc(SC)cc32)cc1F", "growth": "104% (inactive)"},
      {"compound": "Cc1ccc(NC(=O)CNc2cc(C(N)=O)cc(F)c2C)c(Cl)c1", "growth": "101% (inactive)"},
      {"compound": "CNC(=O)c1cc(Oc2ccc3nc(NC(=O)c4cccc(OC(F)(F)F)c4)sc3c2)ccn1", "growth": "77.8% (inactive)"},
      {"compound": "O=C1CCCC2=C1C(c1c[nH]c3ccc(Br)cc13)Cc1cc(Br)ccc1N2", "note": "(stereo unspecified)", "growth": "-9.43% (active)"},
      {"compound": "COc1cc2oc(-c3cccc(C(=O)N[C@@H](CC(C)C)C(=O)OC(C)(C)C)c3)cc(=O)c2c(OC)c1OC", "growth": "52.3% (inactive)"},
      {"compound": "NC(N)=Nc1ccc(Nc2cccc(Nc3ccc(Cl)c(C(F)(F)F)c3)c2)cn1", "growth": "11.6% (inactive)"},
      {"compound": "CC(=O)c1nnn(-c2c(C(=O)n3nc(C)cc3C)sc(=S)n2-c2ccccc2)c1C", "growth": "109% (inactive)"},
      {"compound": "CS(=O)(=O)Nc1cc(-c2ccc3ncc(C#N)c(N[C@H](CO)c4ccccc4)c3c2)cnc1Cl", "growth": "57% (inactive)"},
      {"compound": "COc1ccc(C(=O)CSc2nc3c(c(Nc4ccc(S(N)(=O)=O)cc4)n2)CCCC3)cc1", "growth": "90.6% (inactive)"},
      {"compound": "CCn1c(SCC(=O)Nc2cccc(C(=O)/C=C/c3ccc(Br)cc3)c2)nc2ccccc2c1=O", "growth": "98.5% (inactive)"},
      {"compound": "N#Cc1c(Nc2ccccc2)nn2c(-c3ccc([N+](=O)[O-])cc3)ccnc12", "growth": "104% (inactive)"},
      {"compound": "O=C(CCn1c[n+](CC(=O)c2ccc(-c3ccccc3)cc2)c2ccccc21)Nc1cccc2cccnc12", "growth": "89.6% (inactive)"},
      {"compound": "COc1ccc(OC)c(-c2nc(SCC(=O)c3ccc(Br)cc3)nc(Nc3ccc(S(N)(=O)=O)cc3)c2C#N)c1", "growth": "33.1% (inactive)"},
      {"compound": "FC(F)(F)c1cc(Nc2cccc(Oc3ccc(NC4=NCCN4)nc3)c2)ccc1Cl", "growth": "-78.5% (active)"},
      {"compound": "CCO/C=N/C1=C(C#N)C(c2ccc(OC)cc2)c2sc3c(CC)cccc3c2O1", "note": "(stereo unspecified)", "growth": "3.52% (active)"},
      {"compound": "COc1ccc2c(c1)c(CC(=O)[Se]CCC#N)c(C)n2C(=O)c1ccc(Cl)cc1", "growth": "-82.9% (active)"},
      {"compound": "CN(C)CCN(C)c1ccc2ncc(C#Cc3cncc(C(=O)Nc4ccc(CN5CCN(C)CC5)c(C(F)(F)F)c4)c3)n2n1", "growth": "83.8% (inactive)"},
      {"compound": "NC(=O)c1c(NC(=O)c2ccccc2C(F)(F)F)sc2c1CCC(=O)C2", "growth": "73% (inactive)"},
      {"compound": "NC(N)=Nc1ccc(Oc2cccc(NC(N)=Nc3ccc(I)cc3F)c2)cc1", "growth": "77.3% (inactive)"},
      {"compound": "COc1ccc(CCOc2cc3c(cc2OC)CCN(C(=O)NCc2cocn2)C3c2ccc(C)cc2C)cc1", "note": "(stereo unspecified)", "growth": "12.8% (inactive)"},
      {"compound": "CC(C)(C)c1ccc(C(=O)Nc2nc3ccc(O)cc3s2)cc1", "growth": "3.43% (active)"},
      {"compound": "CC1(C)CC[C@]2(C(=O)N3CCOCC3)CC[C@]3(C)C(=CC[C@@H]4[C@@]5(C)C/C(=C/c6ccccn6)C(=O)C(C)(C)[C@@H]5CC[C@]43C)[C@@H]2C1", "growth": "75.1% (inactive)"},
      {"compound": "CCO/C=N/C1=C(C#N)C(c2ccc(F)cc2)c2sc3c(C)cccc3c2O1", "note": "(stereo unspecified)", "growth": "-6.89% (active)"},
      {"compound": "COc1cc(-c2nc(SC(C)C)n(C(C)C)c(=O)c2C#N)ccc1OCc1ccccc1", "growth": "80.3% (inactive)"},
      {"compound": "CCCCCc1ccc(S(=O)(=O)Nc2cccc(-c3csc(NCCN4CCN(C)CC4)n3)c2)cc1", "growth": "107% (inactive)"}
    ]}
  ]
}
